Test results as given in PubChem BioAssay (EPA / NIEHS).
Activity calls are given as the source filed them. How the source made its calls: active means hit-call score of the fitted dose curve at least 0.9, where 1 is the maximum; inactive means score below 0.9.

Tests used:
[1] = CEETOX_H295R_PROG: CeeTox H295R High-throughput Steroidogenesis Assay for Progesterone (PROG) (AID 2283442); settings: actives raise or lower the signal;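 on AC50: human H295R adrenal cells primed with 10 µM forskolin before dosing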
Outline: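 Progesterone read-out: HPLC-MS/MS on MTBE extracts of conditioned medium after 48 h chemical exposure of forskolin-primed (10 uM, 48 h) H295R cells. Gain or loss of signal was fitted relative to DMSO baseline.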

[2] = read-out: Tumor necrosis factor receptor superfamily member 6 (Homo sapiens) (UniProt P25445); test: LTEA_HepaRG_FAS: Life Technologies and Expression Analysis (LTEA) Assay for Fas cell surface death receptor (FAS) using HepaRG (AID 2283447); settings: mRNA level, 48 h; actives raise or lower the signal
Outline: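 Differentiated HepaRG cells in serum-free induction medium were exposed 48 h to 8 half-log concentrations up to 100 uM in 0.5% DMSO, in duplicate. FAS mRNA was measured by qRT-PCR normalised to ACTB, GAPDH and POLR2A; bidirectional fit versus DMSO.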

[3] = read-out: Fatty acid synthase (Homo sapiens) (UniProt P49327); test: LTEA_HepaRG_FASN: Life Technologies and Expression Analysis (LTEA) Assay for Fatty Acid Synthase (FASN) using HepaRG (AID 2283448); settings: mRNA level, 48 h; actives raise or lower the signal;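 on AC50: differentiated human HepaRG liver cells in serum-free induction medium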
Outline: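 FASN transcript measured by TaqMan qRT-PCR, normalised to three housekeeping genes, after 48 h chemical exposure of HepaRG cells. Eight-point half-log series from 100 uM in 0.5% DMSO, duplicates; gain or loss fitted against vehicle.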

[4] = read-out: Cyclin D2 (CCND2), CCND2 (gene 894); test: LTEA_HepaRG_CCND2: Life Technologies and Expression Analysis (LTEA) Assay for Cyclin D2 (CCND2) using HepaRG (AID 2283449); settings: mRNA level, 48 h; actives raise or lower the signal;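 further: CCND2 transcript measured by TaqMan qRT-PCR and normalised to three housekeeping genes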
Outline: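 HepaRG, 48 h dosing, 8-pt half-log curve from 100 uM, 0.5% DMSO; duplicate wells. Readout: CCND2 transcript by microfluidic qRT-PCR, housekeeping-normalised; bidirectional fit vs DMSO baseline.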

[5] = read-out: Cyclin Dependent Kinase Inhibitor 1A (CDKN1A), CDKN1A (gene 1026); test: LTEA_HepaRG_CDKN1A: Life Technologies and Expression Analysis (LTEA) Assay for Cyclin Dependent Kinase Inhibitor 1A (CDKN1A) using HepaRG (AID 2283450); settings: mRNA level, 48 h; actives raise or lower the signal
Outline: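 HepaRG, 48 h dosing, 8-pt half-log series from 100 uM top, 0.5% DMSO vehicle, duplicates. Readout: TaqMan qRT-PCR of CDKN1A transcript, housekeeping-normalized (ACTB, GAPDH, POLR2A). Up/down curve fit relative to DMSO.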

[6] = read-out: Cyclin D1 (CCND1), CCND1 (gene 595); test: LTEA_HepaRG_CCND1: Life Technologies and Expression Analysis (LTEA) Assay for Cyclin D1 (CCND1) using HepaRG (AID 2283451); settings: mRNA level, 48 h; actives raise or lower the signal;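 on AC50: differentiated human HepaRG liver cells in serum-free induction medium; TaqMan qRT-PCR transcript level normalised to ACTB GAPDH and POLR2A housekeeping genes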
Outline: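 qRT-PCR (Fluidigm 96.96 array) read-out of transcript level, housekeeping-normalized (ACTB/GAPDH/POLR2A). HepaRG cells, 48 h chemical exposure, 8-point half-log series from 100 uM, 0.5% DMSO vehicle; gain or loss relative to DMSO baseline.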

[7] = read-out: catalase (CAT), CAT (gene 847); test: LTEA_HepaRG_CAT: Life Technologies and Expression Analysis (LTEA) Assay for catalase (CAT) using HepaRG (AID 2283452); settings: mRNA level, 48 h; actives raise or lower the signal
Outline: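 HepaRG cells in serum-free induction medium, 0.5% DMSO vehicle, exposed 48 h in duplicate over 8 half-log concentrations from 100 uM. CAT mRNA measured by qRT-PCR, normalized to ACTB, GAPDH, POLR2A; bidirectional fit versus DMSO.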

[8] = read-out: flavin-containing dimethylaniline monooxygenases 3 (FMO3), FMO3 (gene 2328); test: LTEA_HepaRG_FMO3: Life Technologies and Expression Analysis (LTEA) Assay for flavin-containing dimethylaniline monooxygenases 3 (FMO3) using HepaRG (AID 2283453); settings: mRNA level, 48 h; actives raise or lower the signal;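 on AC50: differentiated human HepaRG liver cells in serum-free induction medium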
Outline: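 FMO3 transcript quantified by TaqMan qRT-PCR against three housekeeping genes after 48 h chemical exposure of HepaRG cells. Eight-point half-log series, top 100 uM, 0.5% DMSO vehicle; phenobarbital 1mM induction control; up- or down-regulation fitted.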

[9] = read-out: Cytochrome P450 (CYP1A1), CYP1A1 (gene 1543); test: LTEA_HepaRG_CYP1A1: Life Technologies and Expression Analysis (LTEA) Assay for Cytochrome P450 (CYP1A1) using HepaRG (AID 2283454); settings: mRNA level, 48 h; actives raise or lower the signal
Outline: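 qRT-PCR read-out: CYP1A1 transcript normalized to three housekeeping genes, fitted bidirectionally against 0.5% DMSO vehicle baseline. Human HepaRG cells, 48 h chemical exposure, 8-point half-log series topping at 100 uM.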

[10] = read-out: Forkhead box O1 (FOXO1), FOXO1 (gene 2308); test: LTEA_HepaRG_FOXO1: Life Technologies and Expression Analysis (LTEA) Assay for Forkhead box O1 (FOXO1) using HepaRG (AID 2283456); settings: mRNA level, 48 h; actives raise or lower the signal
Outline: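 HepaRG, 48 h exposure, 8-pt half-log series from 100 uM in 0.5% DMSO, duplicates; Fluidigm qRT-PCR mRNA, housekeeping-normalised; bidirectional fit vs DMSO baseline.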

[11] = read-out: growth arrest and DNA damage 45 (GADD45A), GADD45A (gene 1647); test: LTEA_HepaRG_GADD45A: Life Technologies and Expression Analysis (LTEA) Assay for growth arrest and DNA damage 45 (GADD45A) using HepaRG (AID 2283458); settings: mRNA level, 48 h; actives raise or lower the signal
Outline: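 GADD45A expression was measured by TaqMan qRT-PCR against three housekeeping genes (ACTB, GAPDH, POLR2A) after 48 h treatment of HepaRG cells. Eight-point half-log series up to 100 uM in 0.5% DMSO, run in duplicate.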

[12] = read-out: growth arrest and DNA damage 45 (GADD45B), GADD45B (gene 4616); test: LTEA_HepaRG_GADD45B: Life Technologies and Expression Analysis (LTEA) Assay for growth arrest and DNA damage 45 (GADD45B) using HepaRG (AID 2283461); settings: mRNA level, 48 h; actives raise or lower the signal
Outline: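 qRT-PCR read-out (Fluidigm TaqMan, housekeeping-normalized) of mRNA change in human HepaRG cells after 48 h chemical exposure; 8-point curve, top 100 uM, half-log steps, 0.5% DMSO vehicle; gain or loss fitted relative to DMSO baseline.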

[13] = read-out: ABC Transporter (ABCC3), ABCC3 (gene 8714); test: LTEA_HepaRG_ABCC3: Life Technologies and Expression Analysis (LTEA) Assay for ABC Transporter (ABCC3) using HepaRG (AID 2283462); settings: mRNA level, 48 h; actives raise or lower the signal
Outline: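 qRT-PCR read-out of ABCC3 transcript, normalized to three housekeeping genes (ACTB, GAPDH, POLR2A), after 48 h chemical exposure of human HepaRG cells. Eight half-log concentrations, highest 100 uM, in 0.5% DMSO; gain or loss fitted relative to DMSO baseline.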

[14] = read-out: ABC Transporter (ABCB11), ABCB11 (gene 8647); test: LTEA_HepaRG_ABCB11: Life Technologies and Expression Analysis (LTEA) Assay for ABC Transporter (ABCB11) using HepaRG (AID 2283463); settings: mRNA level, 48 h; actives raise or lower the signal
Outline: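 HepaRG, 48 h exposure, 8-pt half-log CRC top 100 uM, 0.5% DMSO vehicle, duplicates. Readout: TaqMan qRT-PCR of ABCB11 mRNA, housekeeping-normalized (ACTB/GAPDH/POLR2A). Bidirectional fit vs DMSO baseline.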

[15] = read-out: ABC Transporter (ABCC2), ABCC2 (gene 1244); test: LTEA_HepaRG_ABCC2: Life Technologies and Expression Analysis (LTEA) Assay for ABC Transporter (ABCC2) using HepaRG (AID 2283464); settings: mRNA level, 48 h; actives raise or lower the signal
Outline: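 qRT-PCR (TaqMan, Fluidigm array) read-out of ABCC2 mRNA, normalized to three housekeeping genes. Differentiated HepaRG cells were treated 48 h in serum-free induction medium with 8-point half-log series from 100 uM in 0.5% DMSO; curves fitted bidirectionally relative to DMSO.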

[16] = read-out: Broad substrate specificity ATP-binding cassette transporter ABCG2 (Homo sapiens) (UniProt Q9UNQ0); test: LTEA_HepaRG_ABCG2: Life Technologies and Expression Analysis (LTEA) Assay for ABC Transporter (ABCG2) using HepaRG (AID 2283465); settings: mRNA level, 48 h; actives raise or lower the signal
Outline: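 HepaRG, 48 h exposure, 8-pt half-log series from 100 uM, 0.5% DMSO vehicle, duplicates. Readout: ABCG2 transcript by qRT-PCR (Fluidigm array), housekeeping-normalized; bidirectional curve fit relative to DMSO baseline.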

[17] = read-out: ABC Transporter (ABCB1), ABCB1 (gene 5243); test: LTEA_HepaRG_ABCB1: Life Technologies and Expression Analysis (LTEA) Assay for ABC Transporter (ABCB1) using HepaRG (AID 2283460); settings: mRNA level, 48 h; actives raise or lower the signal
Outline: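 HepaRG, 48 h exposure, 8-pt half-log series from 100 uM, 0.5% DMSO vehicle, duplicates. Readout: ABCB1 transcript by Fluidigm TaqMan qRT-PCR, housekeeping-normalized; bidirectional curve fit vs DMSO baseline.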

[18] = read-out: Forkhead box O3 (FOXO3), FOXO3 (gene 2309); test: LTEA_HepaRG_FOXO3: Life Technologies and Expression Analysis (LTEA) Assay for Forkhead box O3 (FOXO3) using HepaRG (AID 2283459); settings: mRNA level, 48 h; actives raise or lower the signal
Outline: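 qRT-PCR readout of FOXO3 transcript, normalized to three housekeeping genes (ACTB, GAPDH, POLR2A); gain or loss fitted against 0.5% DMSO vehicle. HepaRG cells, 48 h chemical exposure, 8-point half-log series, top 100 uM.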

Sequence of Fatty acid synthase (Homo sapiens) (P49327 whole entry, looked up): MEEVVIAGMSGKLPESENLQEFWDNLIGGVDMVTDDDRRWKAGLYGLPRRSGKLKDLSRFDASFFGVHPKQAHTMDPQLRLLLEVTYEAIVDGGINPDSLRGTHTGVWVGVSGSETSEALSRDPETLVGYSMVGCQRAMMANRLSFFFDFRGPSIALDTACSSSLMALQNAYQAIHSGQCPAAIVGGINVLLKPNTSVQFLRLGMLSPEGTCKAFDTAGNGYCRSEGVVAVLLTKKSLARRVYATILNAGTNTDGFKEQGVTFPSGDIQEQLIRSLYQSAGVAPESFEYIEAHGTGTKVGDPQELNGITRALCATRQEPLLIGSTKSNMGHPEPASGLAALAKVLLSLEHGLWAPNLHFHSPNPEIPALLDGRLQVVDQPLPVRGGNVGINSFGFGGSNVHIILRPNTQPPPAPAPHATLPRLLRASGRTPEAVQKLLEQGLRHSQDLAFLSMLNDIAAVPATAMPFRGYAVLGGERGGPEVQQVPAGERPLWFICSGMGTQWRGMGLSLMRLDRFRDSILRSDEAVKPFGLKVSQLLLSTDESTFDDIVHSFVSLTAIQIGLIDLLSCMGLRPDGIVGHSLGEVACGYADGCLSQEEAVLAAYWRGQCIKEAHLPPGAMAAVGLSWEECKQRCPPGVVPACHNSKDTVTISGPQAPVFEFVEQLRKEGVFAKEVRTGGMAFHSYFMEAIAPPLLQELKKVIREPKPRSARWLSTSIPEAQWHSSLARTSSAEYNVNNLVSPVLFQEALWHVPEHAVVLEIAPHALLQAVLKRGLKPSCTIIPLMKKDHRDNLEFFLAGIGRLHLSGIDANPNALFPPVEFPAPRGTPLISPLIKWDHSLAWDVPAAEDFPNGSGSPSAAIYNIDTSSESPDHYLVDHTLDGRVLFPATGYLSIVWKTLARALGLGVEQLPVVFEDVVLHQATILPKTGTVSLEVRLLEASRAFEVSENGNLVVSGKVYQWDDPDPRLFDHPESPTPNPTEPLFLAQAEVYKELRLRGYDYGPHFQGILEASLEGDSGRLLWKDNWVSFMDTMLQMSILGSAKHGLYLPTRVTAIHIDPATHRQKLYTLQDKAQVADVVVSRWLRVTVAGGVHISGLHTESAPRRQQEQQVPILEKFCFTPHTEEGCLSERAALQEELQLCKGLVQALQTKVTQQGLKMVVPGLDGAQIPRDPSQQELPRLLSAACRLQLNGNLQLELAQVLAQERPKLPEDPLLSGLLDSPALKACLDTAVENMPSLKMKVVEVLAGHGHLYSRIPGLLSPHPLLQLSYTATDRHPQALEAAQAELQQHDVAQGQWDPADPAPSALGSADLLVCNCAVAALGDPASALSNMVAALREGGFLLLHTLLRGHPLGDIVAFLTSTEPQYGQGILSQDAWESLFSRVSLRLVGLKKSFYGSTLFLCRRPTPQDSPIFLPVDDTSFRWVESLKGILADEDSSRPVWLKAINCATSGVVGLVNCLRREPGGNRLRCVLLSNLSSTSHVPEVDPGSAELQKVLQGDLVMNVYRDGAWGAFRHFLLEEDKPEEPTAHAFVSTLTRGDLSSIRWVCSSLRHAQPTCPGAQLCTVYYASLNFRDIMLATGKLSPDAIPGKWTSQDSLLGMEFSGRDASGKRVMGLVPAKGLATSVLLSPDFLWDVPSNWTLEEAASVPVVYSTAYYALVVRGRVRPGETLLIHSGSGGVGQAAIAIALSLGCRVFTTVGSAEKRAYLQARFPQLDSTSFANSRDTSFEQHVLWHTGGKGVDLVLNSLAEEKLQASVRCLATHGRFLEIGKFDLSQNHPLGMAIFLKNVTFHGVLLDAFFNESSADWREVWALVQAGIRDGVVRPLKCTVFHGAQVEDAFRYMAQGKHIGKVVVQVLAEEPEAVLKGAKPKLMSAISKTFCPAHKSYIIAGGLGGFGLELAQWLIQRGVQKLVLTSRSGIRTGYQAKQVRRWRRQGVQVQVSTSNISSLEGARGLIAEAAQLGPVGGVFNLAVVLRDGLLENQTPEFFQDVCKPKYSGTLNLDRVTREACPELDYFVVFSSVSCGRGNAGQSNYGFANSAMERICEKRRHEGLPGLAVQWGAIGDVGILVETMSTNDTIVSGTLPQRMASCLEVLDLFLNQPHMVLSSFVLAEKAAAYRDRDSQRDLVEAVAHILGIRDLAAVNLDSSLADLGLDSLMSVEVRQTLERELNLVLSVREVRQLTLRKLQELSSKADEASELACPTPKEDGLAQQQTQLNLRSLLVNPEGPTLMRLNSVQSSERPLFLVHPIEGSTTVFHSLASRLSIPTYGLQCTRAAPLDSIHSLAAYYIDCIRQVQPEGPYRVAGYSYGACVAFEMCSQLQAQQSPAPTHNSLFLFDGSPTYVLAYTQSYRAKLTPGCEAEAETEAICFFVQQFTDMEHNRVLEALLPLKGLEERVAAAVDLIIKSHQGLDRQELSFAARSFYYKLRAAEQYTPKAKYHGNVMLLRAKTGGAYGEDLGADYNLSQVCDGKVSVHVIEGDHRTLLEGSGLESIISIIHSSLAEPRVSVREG
Sequence of Broad substrate specificity ATP-binding cassette transporter ABCG2 (Homo sapiens) (Q9UNQ0 whole entry, looked up): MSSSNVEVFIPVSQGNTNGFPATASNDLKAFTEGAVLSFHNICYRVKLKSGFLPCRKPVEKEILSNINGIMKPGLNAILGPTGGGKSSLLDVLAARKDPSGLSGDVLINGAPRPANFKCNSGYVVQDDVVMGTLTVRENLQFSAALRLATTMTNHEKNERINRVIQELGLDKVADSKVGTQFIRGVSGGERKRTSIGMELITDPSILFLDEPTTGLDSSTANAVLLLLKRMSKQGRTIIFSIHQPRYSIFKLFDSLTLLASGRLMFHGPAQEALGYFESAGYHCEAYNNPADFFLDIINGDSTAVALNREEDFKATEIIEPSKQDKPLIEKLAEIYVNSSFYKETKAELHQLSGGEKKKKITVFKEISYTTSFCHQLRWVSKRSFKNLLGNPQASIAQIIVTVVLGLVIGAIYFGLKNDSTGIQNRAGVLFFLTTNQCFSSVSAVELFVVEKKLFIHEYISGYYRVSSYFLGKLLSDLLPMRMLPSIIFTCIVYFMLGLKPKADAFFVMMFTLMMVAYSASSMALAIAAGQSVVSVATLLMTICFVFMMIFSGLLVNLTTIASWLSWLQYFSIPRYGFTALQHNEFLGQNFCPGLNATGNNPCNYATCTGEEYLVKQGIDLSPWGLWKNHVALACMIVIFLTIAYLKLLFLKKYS

Which results are given for `CCCN(CC)CC1COC2(CCC(C(C)(C)C)CC2)O1` (stereo not given)?
AC50 [1]: 0.38 µM (active); outcome [2]: inactive; AC50 [3]: 0.274 µM (active); outcome [4]: inactive; outcome [5]: inactive; outcome [6]: inactive; outcome [7]: inactive; outcome [8]: inactive; AC50 [9]: 50 µM (active); outcome [10]: inactive; outcome [11]: inactive; outcome [12]: inactive; outcome [13]: inactive; outcome [14]: inactive; outcome [15]: inactive; outcome [16]: inactive

Which outcome [1] does the source give for `Cc1nc(N(C)C)nc(OC(=O)N(C)C)c1C` here?
The outcome was “inactive”.

What about the outcome [2] of the same compound?
Its outcome is “inactive”.

And the outcome [3]?
The outcome was “inactive”.

What about the outcome [4] of the same compound?
The outcome was “inactive”.

And the outcome [5]?
The outcome was “inactive”.

What about the outcome [6] of the same compound?
Its outcome is “inactive”.

What about the outcome [7] of the same compound?
Its outcome is “inactive”.

What about the outcome [8] of the same compound?
Its outcome is “inactive”.

What about the AC50 [9] of the same compound?
The AC50 was 34.3 µM (active).

And the outcome [10]?
Its outcome is “inactive”.

What about the outcome [11] of the same compound?
The outcome was “inactive”.

And the AC50 [17]?
The AC50 was 9.92 µM (active).

And the outcome [12]?
Its outcome is “inactive”.

And the outcome [13]?
The outcome was “inactive”.

And the outcome [14]?
The outcome was “inactive”.

And the outcome [15]?
Its outcome is “inactive”.

And the outcome [16]?
Its outcome is “inactive”.

For `CC(C)NC(=O)N1CC(=O)N(c2cc(Cl)cc(Cl)c2)C1=O`, which AC50 [1] is on record?
The AC50 was 16.9 µM (active).

And the outcome [2]?
The outcome was “inactive”.

And the AC50 [3]?
Its AC50 is 16.2 µM (active).

And the outcome [5]?
Its outcome is “inactive”.

And the AC50 [6]?
The AC50 was 23.8 µM (active).

What about the AC50 [7] of the same compound?
The AC50 was 13.3 µM (active).

What about the AC50 [8] of the same compound?
The AC50 was 17 µM (active).

And the AC50 [9]?
The AC50 was 5.2 µM (active).

What about the outcome [10] of the same compound?
Its outcome is “inactive”.

And the outcome [11]?
The outcome was “inactive”.

What about the AC50 [18] of the same compound?
Its AC50 is 7.56 µM (active).

And the AC50 [12]?
The AC50 was 26.3 µM (active).

What about the outcome [13] of the same compound?
Its outcome is “inactive”.

And the outcome [14]?
The outcome was “inactive”.

And the outcome [15]?
Its outcome is “inactive”.

And the AC50 [16]?
Its AC50 is 15 µM (active).

Which AC50 [1] does the source give for `CCOP(=S)(OCC)Oc1nc(Cl)n(C(C)C)n1` here?
Its AC50 is 61.8 µM (active).

And the outcome [2]?
The outcome was “inactive”.

What about the AC50 [3] of the same compound?
The AC50 was 30.5 µM (active).

What about the outcome [5] of the same compound?
The outcome was “inactive”.

And the outcome [6]?
The outcome was “inactive”.

What about the outcome [7] of the same compound?
Its outcome is “inactive”.

And the AC50 [8]?
Its AC50 is 24.7 µM (active).

And the AC50 [9]?
The AC50 was 9.25 µM (active).

What about the outcome [10] of the same compound?
Its outcome is “inactive”.

What about the outcome [11] of the same compound?
The outcome was “inactive”.

What about the outcome [18] of the same compound?
Its outcome is “inactive”.

And the outcome [17]?
Its outcome is “inactive”.

And the AC50 [13]?
The AC50 was 50 µM (active).

What about the AC50 [14] of the same compound?
Its AC50 is 1.64 µM (active).

What about the outcome [15] of the same compound?
Its outcome is “inactive”.

What about the outcome [16] of the same compound?
The outcome was “inactive”.
